# Assay results taken from PubChem BioAssay (NCI).
# The panel holds about 79,000 compounds, 15% with a hit somewhere; the sample as a whole holds those more often. A number with no mark means an inactive call. Active and inactive are the calls of the source. Cut-off read from the data, not from the text of the source: active = growth inhibition above about 70%; inactive = the rest.
# Assays:
# [1] = NCI Yeast Anticancer Drug Screen. Data for the rad52 strain (AID 147);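 note: 0% = growth of vehicle-treated control cultures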; conditions: S. cerevisiae rad52 mutant growth inhibition, stronger effect = higher value
# Summary of the method: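 Read-out: growth inhibition versus vehicle-treated controls. Cells were a DNA repair-deficient yeast strain treated with compounds.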
# [2] = NCI Yeast Anticancer Drug Screen. Data for the wt1 strain (AID 149);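 note: 0% = growth of vehicle-treated wt1 cultures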; conditions: S. cerevisiae wt1 strain (SPY 50644) growth inhibition, stronger effect = higher value
# Summary of the method: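 Measured: growth of wt1 yeast under compound versus vehicle treatment, reported as inhibition.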
# [3] = NCI Yeast Anticancer Drug Screen. Data for the rad50EPP+ strain (AID 151);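 note: 0% = growth of vehicle-treated control cultures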; conditions: S. cerevisiae rad50 mutant strain, stronger effect = higher value
# Summary of the method: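 Growth inhibition read against vehicle controls in rad50EPP+ yeast, a strain altered in DNA damage repair, after compound exposure.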
# [4] = NCI Yeast Anticancer Drug Screen. Data for the mgt1 strain (AID 153); conditions: S. cerevisiae mgt1 mutant growth inhibition, stronger effect = higher value
# Summary of the method: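 mgt1 yeast grown with test compound; read-out is growth inhibition versus vehicle-treated cultures.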
# [5] = NCI Yeast Anticancer Drug Screen. Data for the rad50 strain (AID 155);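 note: 0% = growth of vehicle-only cultures of the same strain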; conditions: S. cerevisiae rad50 strain growth inhibition, stronger effect = higher value
# Summary of the method: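 Growth of the mutant yeast was measured after compound exposure and referenced to vehicle-treated cultures.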
# [6] = NCI Yeast Anticancer Drug Screen. Data for the mec2-1 strain (AID 157); conditions: S. cerevisiae mec2-1 strain, stronger effect = higher value
# Summary of the method: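 Yeast mec2-1 mutant treated with compound. Readout: growth inhibition vs vehicle controls.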
# [7] = NCI Yeast Anticancer Drug Screen. Data for the rad14 strain (AID 159);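 note: 0% = growth of vehicle-treated control cultures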; conditions: S. cerevisiae rad14 strain growth inhibition, stronger effect = higher value
# Summary of the method: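 Here, inhibition of yeast growth was measured after compound exposure, using a strain with a genetic defect in DNA damage repair and vehicle-treated cultures as the reference.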
# [8] = NCI Yeast Anticancer Drug Screen. Data for the sgs1 mgt1 strain (AID 161);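 note: 0% = growth of cultures given vehicle only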; conditions: S. cerevisiae sgs1 mgt1 strain, stronger effect = higher value
# Summary of the method: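 Read-out: growth inhibition vs vehicle controls. Cells: mutant yeast strain deficient in DNA damage repair.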
# [9] = NCI Yeast Anticancer Drug Screen. Data for the CLN2oe strain (AID 163);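 note: 0% = growth of vehicle-only control cultures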; conditions: S. cerevisiae CLN2oe strain, stronger effect = higher value
# Summary of the method: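 Read-out: yeast growth inhibition, expressed relative to vehicle-only controls. The strain bears an engineered cell-cycle alteration.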
# [10] = NCI Yeast Anticancer Drug Screen. Data for the cln2 rad14 strain (AID 165);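 note: 0% = growth equal to vehicle treated cultures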; conditions: S. cerevisiae cln2 rad14 strain, stronger effect = higher value
# Summary of the method: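 cln2 rad14 yeast strain; compound exposure; growth inhibition read vs vehicle controls.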
# [11] = NCI Yeast Anticancer Drug Screen. Data for the bub3 strain (AID 167); conditions: S. cerevisiae bub3 mutant strain, stronger effect = higher value
# Summary of the method: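 Whole-cell yeast assay. The mutant strain was incubated with compounds, and growth inhibition was determined by comparison with vehicle-treated cells.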
# [12] = NCI Yeast Anticancer Drug Screen. Data for the wt2 strain (AID 169);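 note: 0% = growth of vehicle-treated yeast cultures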; conditions: S. cerevisiae wt2 strain growth inhibition, stronger effect = higher value
# Summary of the method: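 Read-out: growth inhibition versus vehicle-treated control cultures after compound exposure of the yeast strain.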
# [13] = NCI Yeast Anticancer Drug Screen. Data for the mlh1 strain (AID 171);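 note: 0% = growth of vehicle-treated control cultures of the same strain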; conditions: S. cerevisiae mlh1 strain growth inhibition, stronger effect = higher value
# Summary of the method: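 Read-out: growth inhibition versus vehicle controls. Strain: engineered yeast with a defined DNA repair or cell cycle defect, compound-treated.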
# [14] = NCI Yeast Anticancer Drug Screen. Data for the sgs1 strain (AID 173);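 note: 0% = growth of vehicle-only control cultures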; conditions: S. cerevisiae sgs1 mutant, stronger effect = higher value
# Summary of the method: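 Read-out: yeast growth inhibition relative to vehicle controls, following compound exposure of a strain with a defined DNA repair/cell cycle alteration.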
# [15] = NCI Yeast Anticancer Drug Screen. Data for the mlh1 rad18 strain (AID 175); conditions: S. cerevisiae mlh1 rad18 strain growth inhibition, stronger effect = higher value
# Summary of the method: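 Yeast w/ defined DNA-repair lesions; compound exposure; growth vs vehicle controls → % inhibition.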
# [16] = NCI Yeast Anticancer Drug Screen. Data for the rad18 strain (AID 177); conditions: S. cerevisiae rad18 mutant growth inhibition, stronger effect = higher value
# Summary of the method: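 Readout: growth inhibition vs vehicle controls. Cells: genetically altered yeast strain, DNA repair defect.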
# [17] = at 5.0 µM (retest, dose inferred, filed as 0.5)
# [18] = at 50.0 µM (retest, dose inferred, filed as 5.0)
smiles,measurement,setting,value
O=C(c1ccc([N+](=O)[O-])cc1)C1N=NCC1c1ccccc1 (stereo unspecified),growth inhibition,[1]; at 1.2 µM,2%
same,growth inhibition,[1]; at 3.7 µM,5%
same,growth inhibition,[1]; at 11.0 µM,6%
same,growth inhibition,[1]; at 33.0 µM,7%
same,growth inhibition,[1]; at 100.0 µM,45%
same,growth inhibition,[2]; at 1.2 µM,2%
same,growth inhibition,[2]; at 3.7 µM,1%
same,growth inhibition,[2]; at 11.0 µM,4%
same,growth inhibition,[2]; at 33.0 µM,1%
same,growth inhibition,[2]; at 100.0 µM,9%
same,growth inhibition,[3]; at 1.2 µM,-2%
same,growth inhibition,[3]; at 3.7 µM,-3%
same,growth inhibition,[3]; at 11.0 µM,-2%
same,growth inhibition,[3]; at 33.0 µM,9%
same,growth inhibition,[3]; at 100.0 µM,37%
same,growth inhibition,[4]; at 1.2 µM,-4%
same,growth inhibition,[4]; at 3.7 µM,-2%
same,growth inhibition,[4]; at 11.0 µM,0%
same,growth inhibition,[4]; at 33.0 µM,19%
same,growth inhibition,[4]; at 100.0 µM,62%
same,growth inhibition,[5]; at 1.2 µM,4%
same,growth inhibition,[5]; at 3.7 µM,4%
same,growth inhibition,[5]; [17],13%
same,growth inhibition,[5]; at 11.0 µM,5%
same,growth inhibition,[5]; at 33.0 µM,7%
same,growth inhibition,[5]; [18],11%
same,growth inhibition,[5]; at 50.0 µM,31%
same,growth inhibition,[5]; at 100.0 µM,34%
same,growth inhibition,[6]; at 1.2 µM,-2%
same,growth inhibition,[6]; at 3.7 µM,1%
same,growth inhibition,[6]; [17],0%
same,growth inhibition,[6]; at 11.0 µM,1%
same,growth inhibition,[6]; at 33.0 µM,1%
same,growth inhibition,[6]; [18],22%
same,growth inhibition,[6]; at 50.0 µM,20.8%
same,growth inhibition,[6]; at 100.0 µM,45%
same,growth inhibition,[7]; at 1.2 µM,1%
same,growth inhibition,[7]; at 3.7 µM,2%
same,growth inhibition,[7]; at 11.0 µM,6%
same,growth inhibition,[7]; at 33.0 µM,13%
same,growth inhibition,[7]; at 100.0 µM,51%
same,growth inhibition,[8]; [17],3%
same,growth inhibition,[8]; [18],27%
same,growth inhibition,[8]; at 50.0 µM,59%
same,growth inhibition,[9]; at 1.2 µM,0%
same,growth inhibition,[9]; at 3.7 µM,2%
same,growth inhibition,[9]; at 11.0 µM,4%
same,growth inhibition,[9]; at 33.0 µM,9%
same,growth inhibition,[9]; at 100.0 µM,54%
same,growth inhibition,[10]; [17],5%
same,growth inhibition,[10]; [18],27%
same,growth inhibition,[10]; at 50.0 µM,55.6%
same,growth inhibition,[11]; at 1.2 µM,0%
same,growth inhibition,[11]; at 3.7 µM,-3%
same,growth inhibition,[11]; [17],-3%
same,growth inhibition,[11]; at 11.0 µM,2%
same,growth inhibition,[11]; at 33.0 µM,11%
same,growth inhibition,[11]; [18],30%
same,growth inhibition,[11]; at 50.0 µM,71.8% (active)
same,growth inhibition,[11]; at 100.0 µM,75% (active)
same,growth inhibition,[12]; at 1.2 µM,0%
same,growth inhibition,[12]; at 3.7 µM,-1%
same,growth inhibition,[12]; at 11.0 µM,1%
same,growth inhibition,[12]; at 33.0 µM,4%
same,growth inhibition,[12]; at 100.0 µM,64%
same,growth inhibition,[13]; at 1.2 µM,-1%
same,growth inhibition,[13]; at 3.7 µM,0%
same,growth inhibition,[13]; at 11.0 µM,3%
same,growth inhibition,[13]; at 33.0 µM,5%
same,growth inhibition,[13]; at 100.0 µM,64%
same,growth inhibition,[14]; at 1.2 µM,0%
same,growth inhibition,[14]; at 3.7 µM,1%
same,growth inhibition,[14]; at 11.0 µM,3%
same,growth inhibition,[14]; at 33.0 µM,13%
same,growth inhibition,[14]; at 100.0 µM,78% (active)
same,growth inhibition,[15]; [17],-3%
same,growth inhibition,[15]; [18],35%
same,growth inhibition,[15]; at 50.0 µM,42%
same,growth inhibition,[16]; at 1.2 µM,2%
same,growth inhibition,[16]; at 3.7 µM,0%
same,growth inhibition,[16]; at 11.0 µM,7%
same,growth inhibition,[16]; at 33.0 µM,1%
same,growth inhibition,[16]; at 100.0 µM,40%
CCCC(O)C1CC(C(C)C)CCC1C (stereo unspecified),growth inhibition,[1]; at 1.2 µM,0%
same,growth inhibition,[1]; at 3.7 µM,1%
same,growth inhibition,[1]; at 11.0 µM,2%
same,growth inhibition,[1]; at 33.0 µM,7%
same,growth inhibition,[1]; at 100.0 µM,43%
same,growth inhibition,[2]; at 1.2 µM,-1%
same,growth inhibition,[2]; at 3.7 µM,0%
same,growth inhibition,[2]; at 11.0 µM,-1%
same,growth inhibition,[2]; at 33.0 µM,3%
same,growth inhibition,[2]; at 100.0 µM,75% (active)
same,growth inhibition,[3]; at 1.2 µM,-3%
same,growth inhibition,[3]; at 3.7 µM,-2%
same,growth inhibition,[3]; at 11.0 µM,7%
same,growth inhibition,[3]; at 33.0 µM,47%
same,growth inhibition,[3]; at 100.0 µM,98% (active)
same,growth inhibition,[4]; at 1.2 µM,-2%
same,growth inhibition,[4]; at 3.7 µM,0%
same,growth inhibition,[4]; at 11.0 µM,-1%
same,growth inhibition,[4]; at 33.0 µM,5%
same,growth inhibition,[4]; at 100.0 µM,96% (active)
same,growth inhibition,[5]; at 1.2 µM,0%
same,growth inhibition,[5]; at 3.7 µM,-46%
same,growth inhibition,[5]; [17],0%
same,growth inhibition,[5]; at 11.0 µM,25%
same,growth inhibition,[5]; at 33.0 µM,6%
same,growth inhibition,[5]; [18],5%
same,growth inhibition,[5]; at 50.0 µM,31.4%
same,growth inhibition,[5]; at 100.0 µM,64%
same,growth inhibition,[6]; at 1.2 µM,0%
same,growth inhibition,[6]; at 3.7 µM,3%
same,growth inhibition,[6]; [17],0%
same,growth inhibition,[6]; at 11.0 µM,5%
same,growth inhibition,[6]; at 33.0 µM,9%
same,growth inhibition,[6]; [18],52%
same,growth inhibition,[6]; at 50.0 µM,75.5% (active)
same,growth inhibition,[6]; at 100.0 µM,96% (active)
same,growth inhibition,[7]; at 1.2 µM,-1%
same,growth inhibition,[7]; at 3.7 µM,0%
same,growth inhibition,[7]; at 11.0 µM,4%
same,growth inhibition,[7]; at 33.0 µM,17%
same,growth inhibition,[7]; at 100.0 µM,99% (active)
same,growth inhibition,[8]; [17],-11%
same,growth inhibition,[8]; [18],33%
same,growth inhibition,[8]; at 50.0 µM,24.8%
same,growth inhibition,[9]; at 1.2 µM,-3%
same,growth inhibition,[9]; at 3.7 µM,-3%
same,growth inhibition,[9]; at 11.0 µM,5%
same,growth inhibition,[9]; at 33.0 µM,4%
same,growth inhibition,[9]; at 100.0 µM,12%
same,growth inhibition,[10]; [17],4%
same,growth inhibition,[10]; [18],44%
same,growth inhibition,[10]; at 50.0 µM,92% (active)
same,growth inhibition,[11]; at 1.2 µM,-3%
same,growth inhibition,[11]; at 3.7 µM,-2%
same,growth inhibition,[11]; [17],-2%
same,growth inhibition,[11]; at 11.0 µM,-3%
same,growth inhibition,[11]; at 33.0 µM,1%
same,growth inhibition,[11]; [18],10%
same,growth inhibition,[11]; at 50.0 µM,92.3% (active)
same,growth inhibition,[11]; at 100.0 µM,98% (active)
same,growth inhibition,[12]; at 1.2 µM,-1%
same,growth inhibition,[12]; at 3.7 µM,6%
same,growth inhibition,[12]; at 11.0 µM,0%
same,growth inhibition,[12]; at 33.0 µM,4%
same,growth inhibition,[12]; at 100.0 µM,74% (active)
same,growth inhibition,[13]; at 1.2 µM,-2%
same,growth inhibition,[13]; at 3.7 µM,0%
same,growth inhibition,[13]; at 11.0 µM,3%
same,growth inhibition,[13]; at 33.0 µM,9%
same,growth inhibition,[13]; at 100.0 µM,95% (active)
same,growth inhibition,[14]; at 1.2 µM,-2%
same,growth inhibition,[14]; at 3.7 µM,-1%
same,growth inhibition,[14]; at 11.0 µM,4%
same,growth inhibition,[14]; at 33.0 µM,15%
same,growth inhibition,[14]; at 100.0 µM,94% (active)
same,growth inhibition,[15]; [17],-1%
same,growth inhibition,[15]; [18],11%
same,growth inhibition,[15]; at 50.0 µM,55.9%
same,growth inhibition,[16]; at 1.2 µM,0%
same,growth inhibition,[16]; at 3.7 µM,1%
same,growth inhibition,[16]; at 11.0 µM,2%
same,growth inhibition,[16]; at 33.0 µM,9%
same,growth inhibition,[16]; at 100.0 µM,92% (active)
